Measured values: PubChem BioAssay (NCI)
The panel holds about 83,000 compounds, 20% with a hit somewhere; the sample as a whole holds those more often.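 Assay: single dose, 48 h. Readout: percent growth (0 = no net growth; negative = cell death). Active: <10.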 Activity calls are given as the source filed them.

test system: RXF 393 renal; test: NCI-60 one-dose screen, 48 h (100 = growth as untreated, 0 = no growth, -100 = all killed); conditions: 10 µM unless noted

Row | SMILES | growth
1 | O=C(CSc1nc2ccccc2c(=O)[nH]1)NCCN1CCCCC1 | 115% (inactive)
2 | N#Cc1c(-c2ccccc2Cl)cc(-c2c[nH]c3ccccc23)[nH]c1=O | 48.7% (inactive)
3 | N/C(=N\c1nc2ccccc2s1)NC(=O)NCCCCCCO | 43.6% (inactive)
4 | O=C(NNc1ccccc1)n1c(=O)c2ccccc2c(=O)n1-c1ccccc1 | 109% (inactive)
5 | CC(=O)Oc1ccccc1C(=O)[Se]CC(=O)Nc1cccc(C(F)(F)F)c1 | -25.5% (active)
6 | COc1ccc(Cc2nn(CC(=O)N/N=C/c3ccc(F)cc3)c(=O)c3c(C)noc23)cc1 | -26% (active)
7 | COc1ccc(C(=O)/C=C/c2ccc(Oc3nc(Nc4ccc(F)cc4)nc(N(C)C)n3)c(OC)c2)cc1 | 50.6% (inactive)
8 | O=C(N/N=C/c1ccc(-c2ccc(O)cc2)o1)c1[nH]c2ccc(Br)cc2c1-c1ccccc1 | -10% (active)
9 | CC(=O)OC[C@@]1(C)C2CC[C@]3(C)C(CC=C4C5CC(C)(C)CC[C@]5(C(=O)Nc5ccc(Br)cc5)CC[C@]43C)[C@@]2(C)C[C@@H](OC(C)=O)[C@@H]1OC(C)=O (stereo not given in full) | 72.8% (inactive)
10 | Cc1ccc(-n2c(-c3cc4ccccc4nc3Cl)noc2=O)cc1 | 92.4% (inactive)
11 | Cc1ccc(Cc2cnc(NC(=O)c3ccc(/C=C4\SC(=S)N(C)C4=O)cc3)s2)cc1 | 29.4% (inactive)
12 | C=C1CC[C@@H]2[C@]3(C)COC(c4cn[nH]c4-c4ccc(OC)cc4)O[C@@H]3CC[C@@]2(C)[C@@H]1C/C=C1/C(=O)OCC1O (stereo not given in full) | -58.5% (active)
13 | Cc1c(C(=O)NNC(=O)c2ccc(Cl)cc2)nnn1-c1ccc(Br)cc1 | 93.1% (inactive)
14 | CC(=O)Nc1cccc(Nc2nc(NCc3ccccc3)c3ccccc3n2)c1 | -95.2% (active)
15 | C[C@H](Nc1nc(NCCc2ccccc2)nc2ccccc12)c1ccccc1 | -90.5% (active)
16 | Cc1c(C(=O)NNC(=O)Nc2ccc(Cl)cc2)nnn1-c1ccc(Br)cc1 | 90.5% (inactive)

Row | SMILES | growth
17 | O=c1c2ccccc2nc(-c2ccccc2)n1/N=C/c1ccc2ccccc2c1 | 81.2% (inactive)
18 | CN(C)c1nc(NCCNS(=O)(=O)c2ccc(C3=Nc4c(N)nc(N)nc4NC(c4ccccc4)C3)cc2)nc(Nc2ccc(F)cc2)n1 (stereo not given) | 13.4% (inactive)
19 | O=C(O)c1cccc(-c2ccc(/C=N/NC(=O)c3[nH]c4ccc(Br)cc4c3-c3ccccc3)o2)c1 | 24.7% (inactive)
20 | Cc1ccc2c(N)c(C(=O)Nc3ccc(OC(F)(F)F)cc3)sc2n1 | 86.3% (inactive)
21 | COc1cc(/C=C/C(=O)c2nnn(-c3ccc(Cl)cc3)c2C)cc(OC)c1OC | 49.7% (inactive)
22 | N#Cc1ccc(C(=O)Nn2c(N)cc3ccccc3c2=O)cc1 | 104% (inactive)
23 | COc1cc(-c2ccc(/C=N/NC(=O)c3[nH]c4ccc(Br)cc4c3-c3ccccc3)s2)cc(OC)c1OC | 82.4% (inactive)
24 | N#Cc1c(-c2ccc(Br)cc2)nc2n[nH]c(-c3ccc(Br)cc3)c2c1-c1ccc(F)cc1 | 102% (inactive)
25 | Cn1nc(C(F)(F)F)cc1-c1cc(Cl)c(COc2ccc(Cl)cc2)c(-c2ccc(Cl)c(C(F)(F)F)c2)c1O | -47.7% (active)
26 | CC1=C(C(=O)OCc2ccccc2)C(c2c(O)cc(O)cc2O)n2c(nc3ccccc32)N1 (stereo not given) | 25.5% (inactive)
27 | Cc1ncsc1-c1ccc(CNC(=O)[C@@H]2C[C@@H](O)CN2C(=O)[C@@H](NC(=O)C2(F)CC2)C(C)(C)C)c(OCCOCCOCCOCCOc2nc(Nc3cc(S(C)(=O)=O)ccc3N[C@@H](c3cccc4c3OC(F)(F)O4)c3ncccc3Cl)nc(N3CCNCC3)n2)c1 | 65.3% (inactive)
28 | N#Cc1c(-c2ccc(Cl)cc2)nc2n[nH]c(-c3ccc(Cl)cc3)c2c1-c1cccs1 | 58.2% (inactive)
29 | COc1cccc(-c2c(C#N)c(-c3ccc(Cl)cc3)nc3n[nH]c(-c4ccc(Cl)cc4)c23)c1 | 39.3% (inactive)
30 | C=C1CC[C@@H]2[C@]3(C)COC(c4cn(-c5ccccc5)nc4-c4ccccc4)O[C@@H]3CC[C@@]2(C)[C@@H]1C/C=C1/C(=O)OC[C@H]1O (stereo not given in full) | -90.8% (active)
31 | CSc1ccc(C(=O)Nc2ccc3nnn(/C(C#N)=C/c4ccccn4)c3c2)cc1 | -95.5% (active)
32 | CCOC(=O)C1=C(N)N(c2ccccc2)C2=C(C(=O)CC(C)(C)C2)C1c1cccc(Cl)c1Cl (stereo not given) | 53.4% (inactive)

test system: SF-268 CNS; test: as above; conditions: 10 µM unless noted

Row | SMILES | growth
33 | O=C(CSc1nc2ccccc2c(=O)[nH]1)NCCN1CCCCC1 | 92.9% (inactive)
34 | N#Cc1c(-c2ccccc2Cl)cc(-c2c[nH]c3ccccc23)[nH]c1=O | 80% (inactive)
35 | CCCCSc1nc(Nc2ccc(C(C)=O)cc2)c(C#N)c(-c2ccc(OC)cc2)n1 | 63.1% (inactive)
36 | N/C(=N\c1nc2ccccc2s1)NC(=O)NCCCCCCO | 61.6% (inactive)
37 | O=C(NNc1ccccc1)n1c(=O)c2ccccc2c(=O)n1-c1ccccc1 | 92.8% (inactive)
38 | CC(=O)Oc1ccccc1C(=O)[Se]CC(=O)Nc1cccc(C(F)(F)F)c1 | 2.38% (active)
39 | COc1ccc(Cc2nn(CC(=O)N/N=C/c3ccc(F)cc3)c(=O)c3c(C)noc23)cc1 | 46.7% (inactive)
40 | COc1ccc(C(=O)/C=C/c2ccc(Oc3nc(Nc4ccc(F)cc4)nc(N(C)C)n3)c(OC)c2)cc1 | 51.8% (inactive)
41 | O=C(N/N=C/c1ccc(-c2ccc(O)cc2)o1)c1[nH]c2ccc(Br)cc2c1-c1ccccc1 | 12.7% (inactive)
42 | CC(=O)OC[C@@]1(C)C2CC[C@]3(C)C(CC=C4C5CC(C)(C)CC[C@]5(C(=O)Nc5ccc(Br)cc5)CC[C@]43C)[C@@]2(C)C[C@@H](OC(C)=O)[C@@H]1OC(C)=O (stereo not given in full) | 66.1% (inactive)
43 | Cc1ccc(-n2c(-c3cc4ccccc4nc3Cl)noc2=O)cc1 | 86.7% (inactive)
44 | O=c1cc(-c2ccccc2)oc2cc(OCCCC[P+](c3ccccc3)(c3ccccc3)c3ccccc3)cc(O)c12 | -59% (active)
45 | Cc1ccc(Cc2cnc(NC(=O)c3ccc(/C=C4\SC(=S)N(C)C4=O)cc3)s2)cc1 | 38.6% (inactive)
46 | C=C1CC[C@@H]2[C@]3(C)COC(c4cn[nH]c4-c4ccc(OC)cc4)O[C@@H]3CC[C@@]2(C)[C@@H]1C/C=C1/C(=O)OCC1O (stereo not given in full) | 3.8% (active)
47 | Cc1ccc(/C=C/c2n(Cc3ccc4ccccc4c3)c3ccccc3[n+]2Cc2ccc3ccccc3c2)cc1 | -65.1% (active)
48 | Cc1c(C(=O)NNC(=O)c2ccc(Cl)cc2)nnn1-c1ccc(Br)cc1 | 108% (inactive)
49 | CC(=O)Nc1cccc(Nc2nc(NCc3ccccc3)c3ccccc3n2)c1 | -72.8% (active)
50 | C[C@H](Nc1nc(NCCc2ccccc2)nc2ccccc12)c1ccccc1 | -70.4% (active)
51 | Cc1c(C(=O)NNC(=O)Nc2ccc(Cl)cc2)nnn1-c1ccc(Br)cc1 | 103% (inactive)

Row | SMILES | growth
52 | O=c1oc2ccccc2cc1-c1csc(N=Nc2c(O)[nH]c3ccc(Cl)cc23)n1 | 82.1% (inactive)
53 | O=c1c2ccccc2nc(-c2ccccc2)n1/N=C/c1ccc2ccccc2c1 | 49.9% (inactive)
54 | CN(C)c1nc(NCCNS(=O)(=O)c2ccc(C3=Nc4c(N)nc(N)nc4NC(c4ccccc4)C3)cc2)nc(Nc2ccc(F)cc2)n1 (stereo not given) | 46.9% (inactive)
55 | O=C(O)c1cccc(-c2ccc(/C=N/NC(=O)c3[nH]c4ccc(Br)cc4c3-c3ccccc3)o2)c1 | 47.6% (inactive)
56 | Cc1ccc2c(N)c(C(=O)Nc3ccc(OC(F)(F)F)cc3)sc2n1 | 98.9% (inactive)
57 | COc1cc(/C=C/C(=O)c2nnn(-c3ccc(Cl)cc3)c2C)cc(OC)c1OC | 38.8% (inactive)
58 | N#Cc1ccc(C(=O)Nn2c(N)cc3ccccc3c2=O)cc1 | 106% (inactive)
59 | COc1cc(-c2ccc(/C=N/NC(=O)c3[nH]c4ccc(Br)cc4c3-c3ccccc3)s2)cc(OC)c1OC | 67.8% (inactive)
60 | N#Cc1c(-c2ccc(Br)cc2)nc2n[nH]c(-c3ccc(Br)cc3)c2c1-c1ccc(F)cc1 | 129% (inactive)
61 | Cn1nc(C(F)(F)F)cc1-c1cc(Cl)c(COc2ccc(Cl)cc2)c(-c2ccc(Cl)c(C(F)(F)F)c2)c1O | -0.375% (active)
62 | CC1=C(C(=O)OCc2ccccc2)C(c2c(O)cc(O)cc2O)n2c(nc3ccccc32)N1 (stereo not given) | 52.7% (inactive)
63 | Cc1ncsc1-c1ccc(CNC(=O)[C@@H]2C[C@@H](O)CN2C(=O)[C@@H](NC(=O)C2(F)CC2)C(C)(C)C)c(OCCOCCOCCOCCOc2nc(Nc3cc(S(C)(=O)=O)ccc3N[C@@H](c3cccc4c3OC(F)(F)O4)c3ncccc3Cl)nc(N3CCNCC3)n2)c1 | 65.7% (inactive)
64 | N#Cc1c(-c2ccc(Cl)cc2)nc2n[nH]c(-c3ccc(Cl)cc3)c2c1-c1cccs1 | 72.9% (inactive)
65 | COc1cccc(-c2c(C#N)c(-c3ccc(Cl)cc3)nc3n[nH]c(-c4ccc(Cl)cc4)c23)c1 | 65.9% (inactive)
66 | CCCCn1c(O)c(N=Nc2nc(-c3cc4ccccc4oc3=O)cs2)c2cc(Br)ccc21 | 97% (inactive)
67 | C=C1CC[C@@H]2[C@]3(C)COC(c4cn(-c5ccccc5)nc4-c4ccccc4)O[C@@H]3CC[C@@]2(C)[C@@H]1C/C=C1/C(=O)OC[C@H]1O (stereo not given in full) | 8.39% (active)
68 | CCCCCCn1c(O)c(N=Nc2nc(-c3cc4ccccc4oc3=O)cs2)c2ccccc21 | 11% (inactive)
69 | CSc1ccc(C(=O)Nc2ccc3nnn(/C(C#N)=C/c4ccccn4)c3c2)cc1 | 30.5% (inactive)
70 | CCOC(=O)C1=C(N)N(c2ccccc2)C2=C(C(=O)CC(C)(C)C2)C1c1cccc(Cl)c1Cl (stereo not given) | 66% (inactive)
